The values that follow come from PubChem BioAssay (Tox21).

Structures are written as SMILES. Inconclusive results are not listed. A call without a number means that no potency is given here. More than one record can exist for a structure, and the calls need not agree. Calls of active or inactive are those of the source. The call rests on the fitted dose curve; in most records, active means well fitted cell-killing curve with a large enough effect in the repeat runs; inconclusive means weak or mixed curves, or effect the other way; inactive means flat fitted curve, though single readings scatter.
Potency means the concentration at half of the fitted maximal effect.

The nature of the assay: qHTS assay to identify small molecule agonists of the androgen receptor (AR) signaling pathway in the presence of an antagonist - cell viability counter screen (AID 1259379). Further: nearly all actives have a fitted effect of over 25% in size. Particulars: MDA-kb2 viability, CellTiter-Fluor, 16 h; series mostly up to 92.4 µM; activity change, negative = cytotoxicity: at the top concentration. From the text:
National Center for Advancing Translational Sciences [NCATS]
NIH Chemical Genomics Center [NCGC]
U.S. Environmental Protection Agency [EPA]
National Institutes of Environmental Health Sciences [NIEHS]
National Toxicology Program [NTP]
U.S. Food and Drug Administration [FDA]
Androgen receptor (AR) is an important member of nuclear receptor family. Its signaling plays a critical role in AR-dependent prostate cancer and other androgen related diseases. Considerable attention has been given in the past decades to develop methods to study and screen for the environmental chemicals that have the potential to interfere with metabolic homeostasis, reproduction, developmental and behavioral functions. Therefore AR binding assay for screening against androgen agonists and antagonists can be used to identify potential endocrine disruptors.
MDA-kb2 cells (from ATCC, deposited by Wilson et al.) are human breast carcinoma cells that were stably transfected with a luciferase reporter gene under control of the MMTV promoter that contains response elements for both androgen receptor (AR) and glucocorticoid receptor (GR). This particular screening for measuring luciferase reporter gene activity using MDA-kb2 cells against Tox21 10K library compounds is a confirmation study on agonist mode screening in the presence of AR-antagonist compound (Nilutamide) at 3.0uM final concentration. The cytotoxicity of the compounds was tested in parallel by measuring the cell viability using CellTiter-Fluor assay system (Promega, Madison, WI) in the same wells.
Tox21 Assay Protocol Summary:
MDA-kb2 cells (cells cultured without CO2) were dispensed at 3,000 cells/well in 4uL of culture medium into white wall/solid-bottom 1536-well plates (Corning Life Sciences, Corning, NY) using a Multidrop Combi (Thermo Fisher Scientific Inc., Waltham, MA) dispenser. The assay plates were incubated at 37C and 0% CO2 for 5hr. One uL of 3.0uM (final concentration) Nilutamide or assay buffer was added using two separate tips of Flying Reagent Dispenser (FRD, Aurora Discovery, San Diego, CA). Then 23nL of compounds dissolved in DMSO at 15 concentrations and positive controls were transferred to the assay plates using a Pintool station (Wako, San Diego, CA). The assay plates were incubated at 37C and 0% CO2 for 16 hr. After 15hr incubation at 37C, 1uL/well CellTiter-Fluor reagent (Promega Corporation) was added to each well of the assay plates using FRD. After 1hr incubation at 37C and 0% CO2, the fluorescence signal was measured using a ViewLux plate reader (PerkinElmer, Shelton, CT).
On the technique in general: qHTS replaces the single test concentration by a dilution series.
`CCCCCCCCCCCCCO`: the Potency entry was “inactive”.

Consider `c1ccc2c(c1)[nH]c1ccccc12`, for which the Potency entry is “inactive”. Still for that read-out and setting: then `O=S1(=O)CCCO1`, with “inactive”; and `CN(Cc1cnc2nc(N)nc(N)c2n1)c1ccc(C(=O)N[C@@H](CCC(=O)O)C(=O)O)cc1`, with “inactive”.

As for `CC(=O)O[C@]1(C(C)=O)CC[C@H]2[C@@H]3C=C(C)C4=CC(=O)CC[C@]4(C)[C@H]3CC[C@@]21C`, the “activity change, negative = cytotoxicity” value was -1.79% [at 42.5 µM] (inactive). Turning to `COCCOCCOCCO`, the Potency result is “inactive”. On the same count and under the same terms, for `CC(C)(Oc1ccc(Cl)cc1)C(=O)O` the value was “inactive”. The same measure, in the same setting: then `CCCCCCCC/C=C\CCCCCCCC(=O)O`, with “inactive”; and `CC[C@]12CCCN3CCc4c(n(c5ccccc45)[C@@](O)(C(=O)OC)C1)[C@@H]32`, with “inactive”; and `CC/C=C\C/C=C\C/C=C\CCCCCCCC(=O)O`, with “inactive”.

Regarding `CCO[Si](CCCNC(N)=O)(OCC)OCC`, the Potency result was “inactive”. Still for that read-out and setting: for `O=C(O)c1cc(=O)[nH]c(=O)[nH]1` the value was “inactive”. Still for that read-out and setting: for `CCCCCCC(C)O` (stereo not given) the value was “inactive”.

For `CC1(C)NC(=O)N(c2ccc([N+](=O)[O-])c(C(F)(F)F)c2)C1=O`, the “activity change, negative = cytotoxicity” value is -12% [at 42.5 µM] (inactive). The same measure, in the same setting: for `COc1cc([C@H]2Oc3cc([C@H]4Oc5cc(O)cc(O)c5C(=O)[C@@H]4O)ccc3O[C@@H]2CO)ccc1O` the value was -0.148% [at 42.5 µM] (inactive).

`CCCCCC=O`: the Potency entry is “inactive”. As to `Nc1ccc2c(O)cc(S(=O)(=O)O)cc2c1`, the “activity change, negative = cytotoxicity” value was -14.1% (inactive). Turning to `COC(=O)c1ccc(C)cc1`, the Potency entry is “inactive”. As for `NCCS(=O)(=O)O`, the Potency is 25.3 µM (active) and inactive. The same measure, in the same setting: then `C/C=C/C(=O)N(CC)c1ccccc1C`, with “inactive”.

Regarding `C=C[Si](OCCOC)(OCCOC)OCCOC`, the Potency entry was “inactive”. Same read-out and setting: then `O=C(O)COCCN1CCN(C(c2ccccc2)c2ccc(Cl)cc2)CC1` (stereo not given), with “inactive”; and `C[C@]12CC[C@@H]3c4ccc(O)cc4CC[C@H]3[C@@H]1CC[C@H]2O`, with “inactive”. Still for that read-out and setting: then `Cc1cccc(Nc2ccccc2C(=O)O)c1C`, with “inactive”; and `C[N+](C)(C)CCO`, with “inactive”; and `C1COCCN1`, with “inactive”.

Regarding `CCOC(=O)C(C)Oc1ccc(Oc2cnc3cc(Cl)ccc3n2)cc1` (stereo not given), the Potency entry is “inactive”. On the same count and under the same terms, for `COc1ccc(C(=O)c2ccccc2O)c(O)c1` the value was “inactive”.

As to `NCCN`, the Potency result was “inactive”. Same read-out and setting: for `CN(C)C` the value was “inactive”; for `Cc1ccc(C(C)(C)C)cc1`, “inactive”.

As for `c1ccc2ncccc2c1`, the Potency result is “inactive”. The same measure, in the same setting: for `CCCCCCOCCOCCO` the value was “inactive”; for `IC(I)I`, “inactive”. Same read-out and setting: for `CC1(C)OC(=O)NC1=O` the value was “inactive”.

With `CCCCCCCCCCC(CO)CCCCCCCC` (stereo not given), the Potency entry was “inactive”. As for `Nc1cc(Cl)c(N)c(Cl)c1`, the Potency entry was “inactive”. The same measure, in the same setting: for `CC1(C)O[C@@H]2C[C@H]3[C@@H]4C[C@H](F)C5=CC(=O)C=C[C@]5(C)[C@@]4(F)[C@@H](O)C[C@]3(C)[C@]2(C(=O)CO)O1` the value was “inactive”; for `CC(=O)OC(C)C`, “inactive”; for `OCCNCCO`, “inactive”.
